# Hits are enriched below; roughly 3.6% of the tested compounds scored in any of these assays.
# TDP43 rescue: qHTS of TDP-43 Inhibitors. TDP-43 expressing yeast growth rescue, BacTiter-Glo, 24 h. Potency, µM (doses to about 46.1 µM), actives largely listed as activators. hit rate 1.8% among 410,000. AID 652104, 2013; also: nearly all actives have a fitted effect of over 50% in size
#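 Galactose-induced TDP-43 yeast, OD600=0.02, compound pinned; 24 hr, 30 deg C; BacTiter-Glo luminescence for growth. Inhibitors of TDP-43 toxicity read as activators.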
# aSyn rescue: qHTS of alpha-syn Inhibitors; Yeast expressing alpha-synuclein, growth rescue, BacTiter-Glo, 24 h; Potency, µM (doses to about 46.1 µM), most hits filed as activators; hit rate 0.14% among 370,000; AID 652106, 2013; also: nearly all actives have a fitted effect of over 65% in size
#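 Readout is rescue of growth in alpha-synuclein-expressing yeast, so inhibitors of toxicity appear as activators. Growth after 24 hr at 30 deg C in galactose medium is quantified by luminescence.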
# Abeta rescue: qHTS for compounds that reverse cellular toxicity of Amyloid beta (A-beta) peptide in yeast: Primary Screen | yeast expressing A-beta42, growth rescue, OD600, 48 h; response scale: 0% DMSO, 100% iron-clioquinol control | Potency, µM (highest dose often 46.1 µM), most hits filed as activators | hit rate 0.063% among 410,000; also: nearly all actives have a fitted effect of over 55% in size
#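 Growth rescue measured by 600 nm absorbance after 48 h yeast culture at 30 C with compound. Values normalized between DMSO and an equimolar ferric chloride plus clioquinol control.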
# Mm-Cpn inhibitor: Inhibitors of TCP-1 ring complex (TRiC) of Methanococcus maripaludis (MmCpn): qHTS; purified Mm-Cpn ATPase, ADP Transcreener TR-FRET; Potency, µM (titrated, usually from 76.9 µM), hits mostly inhibitors; hit rate 0.031% among 330,000; Chaperonin Mm-Cpn (Methanococcus maripaludis); also: nearly all actives have a fitted effect of over 80% in size
#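 Quantitative HTS used 25 nM Mm-CPN and 10 uM ATP in magnesium/KCl Tris buffer, pH 7.4, with 1 mM DTT. Hydrolysis ran 30 min at 37°C; ADP was read by HTRF.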
# ClpP mod: qHTS Assay for Activators of ClpP. ATP-dependent Clp protease proteolytic subunit (Bacillus subtilis (strain 168)), P80244. hit rate 1.9% among 340,000. purified B. subtilis ClpP, FRET peptide cleavage, 20 min. Potency, µM (series often up to 57.5 µM); active = well fitted falling curve with a large enough effect; inconclusive = small, poorly fitted or top-dose-only effect; inactive = no such curve, though single readings can be large or run the other way; also: the source files actives as falling curves though it sought activators and does not explain the sign; nearly all actives have a fitted effect of over 65% in size
# Target sequence (P80244 whole entry, looked up): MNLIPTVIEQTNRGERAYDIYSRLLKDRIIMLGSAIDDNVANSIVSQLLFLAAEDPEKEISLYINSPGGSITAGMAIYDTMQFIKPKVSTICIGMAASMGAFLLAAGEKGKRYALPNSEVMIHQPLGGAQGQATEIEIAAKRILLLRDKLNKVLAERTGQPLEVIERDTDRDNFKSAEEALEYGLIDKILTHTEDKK
#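 ClpP 10 microg/mL final, pH 8 Tris/KCl buffer with BSA, glycerol, Tween-20; compound pinned in; FRET-FV substrate; RT 20 min; Ex320/Em430; ΔFRET vs ADEP 5.8 microM, DMSO, no enzyme.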
# FUS suppressor: qHTS for Suppressors of FUS Proteinopathy: Primary screen using FUS-linked yeast assay | S. cerevisiae FUS-expressing, growth rescue, OD600, 24 h | Potency, µM (highest dose often 76.6 µM), actives largely listed as activators | hit rate 0.24% among 390,000; also: nearly all actives have a fitted effect of over 55% in size
#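 Quantitative HTS measuring growth restoration of FUS-toxic yeast. Galactose-induced cells (OD 0.005) were exposed 24hr at 30C to compounds at several concentrations, then absorbance at 600 nm was recorded.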
# A number is an active result; i = inactive; ? = inconclusive; nt = not tested or not shown; [ ] = dose if it differs, or a comment. Unless noted, calls follow the shape of the dose curve; as a rule, active = well fitted curve in the direction sought with a large enough effect; inconclusive = small, poorly fitted or top-dose-only effect, or another doubt; inactive = no such curve, though single readings can be large; an effect the other way counts as inactive or inconclusive.
SMILES,TDP43 rescue,aSyn rescue,Abeta rescue,Mm-Cpn inhibitor,ClpP mod,FUS suppressor
O=C(Cn1c(=O)n(-c2ccccc2)c(=O)c2ccc(C(=O)NCc3ccc4c(c3)OCO4)cc21)Nc1ccc(F)c(Cl)c1,i,i,i,nt,i,i
CCO[C@H]1OC(C(=O)Nc2ccccc2)=C[C@@H](c2ccc(C(F)(F)F)cc2)[C@@H]1CCCO,35µM,?,i,nt,i,i
O=C(CNC(=O)c1ccccc1F)OCc1cc(=O)n2nc(C3CC3)sc2n1,i,nt,i,nt,i,i
COc1ccc(C/C(=N\O)c2ccc(OC)cc2)cc1,14.1µM,i,i,i,i,i
COc1ccc(Cc2nc3c4c(ncn3n2)Oc2ccc3ccccc3c2C4c2ccc(OC)c(OC)c2)cc1 (stereo not given),i,i,i,i,13µM,nt
Cc1ccc(NC(=O)c2c(C)oc3ncn(C)c(=O)c23)cc1F,?,nt,i,nt,i,i
O=C(c1ccc(NC(=S)Nc2ccc(Cl)c(Cl)c2)cc1)N1CCCC1,18µM,i,i,i,i,i
CNc1ccc(C=C2C=CC=C2)cc1,nt,i,nt,nt,i,nt
CC1CCc2nc(NC(=O)CN3CCN(c4ccc(F)cc4)CC3)sc2C1 (stereo not given),16µM,i,i,i,i,?
Cc1ccc(C)c(OCCC(=O)Nc2ccc3c(c2)OCO3)c1,11µM,i,i,i,i,nt
COc1ccc(CNS(=O)(=O)c2ccc(N3CCCCS3(=O)=O)cc2)cc1,i[9.22 µM],nt,i,nt,i,i
CCC(O)c1nc2ccccc2n1CCOc1cc(C)cc(C)c1 (stereo not given),i,nt,i,nt,i,i
COc1ccc(NC(=O)c2cc(-c3cc(Cl)ccc3OC)n[nH]2)cc1OC,i,i,i,nt,i,i
COc1ccc(-c2cc(C(=O)N3CCN(c4ccccc4OC)CC3)no2)cc1,i,i,i,i,nt,i
COc1ccc2nc(N(Cc3cccnc3)C(=O)COc3ccccc3)sc2c1,16µM,nt,i,nt,i,i
CN(C)c1ccc(C2=Cc3ccccc3C2)cc1,nt,i,nt,nt,i,nt
CC(C)c1nc2sc3c(=S)nc[nH]c3c2c2c1CCC2,15.8µM,i,i,i,i,i
Cc1csc(NC(=O)c2sc3nc(-c4cccs4)ccc3c2N)n1,i,i,i,i,i,i
Cc1cccc2sc(NNC(=O)c3ccc4c(c3)OCCO4)nc12,35µM,i,?,i,i,i
O=C(NCC1CCCCC1)c1ccc([N+](=O)[O-])cc1,i,i,i,i,i,i
CN(CC(=O)Nc1ccc(Cl)cc1)C(=O)c1sccc1-c1ccccc1,22µM,i,?,i,i,i
O=C(NCCc1ccccc1)c1cc(-c2ccccc2)nc2n[nH]c(-c3ccccc3)c12,i,nt,i,nt,28µM,i
COc1ccc(Cc2nn3c(-c4cc(OC)c(OC)c(OC)c4)nnc3s2)cc1,22µM,i,i,i,i,?
COc1ccc(S(=O)(=O)c2cc3cc(C(C)(C)C)cc(O)c3oc2=O)cc1,i,nt,i,nt,i,40µM
Cc1ccc(S(=O)(=O)N2CCC(C(=O)NCCc3ccccn3)CC2)cc1,i,i,i,i,22µM,i
SMILES,TDP43 rescue,aSyn rescue,Abeta rescue,Mm-Cpn inhibitor,ClpP mod,FUS suppressor
COc1cc(Cl)c(C)cc1NS(=O)(=O)c1c(C)nc2sccn2c1=O,i,nt,i,nt,i,i
OC[C@@H]1CN(Cc2ccc(Cl)cc2)C[C@H](n2cnc3c(N4CCOCC4)ncnc32)O1,i,i,i,nt,i,i
N#Cc1ccc2ccn(CC(=O)NC3CCCCCC3)c2c1,i,i,i,i,?,i
Fc1cccc(-c2cc3nc4c(c(N5CCOCC5)n3n2)CCCC4)c1,i,i,i,i,?,?
CCCCn1c(=O)c(Cc2ccccc2)c(O)c2ccccc21,i,i,i,i,14.1µM,nt
O=C(CCCN1C(=O)c2ccccc2C1=O)NCCc1ccc(OC(F)F)cc1,12.6µM,i,?,i,nt,i
CCc1ccccc1NC(=O)NC1CCCCC1,i,i,i,i,3.2µM,i
Cc1ccc(Nc2nc(C)cs2)cc1,i[0.397 µM],i,?,i,nt,i
CN(CCOc1ccc(Cl)cc1)C(=O)c1cc(-c2ccco2)nc2ccccc12,i,i,i,i,28µM,i
CCOC(=O)C1CCN(C(=O)CCS(=O)(=O)c2ccc3c(c2)CCN3C(=O)CC)CC1,i,i,i,i,20µM,nt
COc1ccc(-c2ccc(CN3C(C)C(=O)N(Cc4cn(CCC5OCCO5)nn4)CCS3(=O)=O)cc2)cc1 (stereo not given),?,i,i,nt,i,?
Cc1[nH]n(-c2ccccc2)c(=O)c1/C=N/N1C(=O)c2ccc3c4c(ccc(c24)C1=O)CC3,5µM,25µM,8.9µM,i,i,i
COc1ccc(NC(=O)C(C2CC2)n2c(=O)c(-c3cc4ccccc4[nH]3)nc3ccccc32)cc1 (stereo not given),i,14µM,i,nt,i,?
COc1ccc(C2Nc3ccccc3C(=O)N2c2ccc(C)cc2)cc1COc1ccccn1 (stereo not given),i,i,i,i,31.6µM,i
O=C(Cn1cnc2c(oc3ccccc32)c1=O)Nc1ccccc1C(F)(F)F,i[9.22 µM],nt,i,nt,i,i
Cc1ccc(NC(=O)CN(C)C(=O)c2cccnc2Nc2cccc(C(F)(F)F)c2)cc1,20µM,i,i,i,i,i
COc1ccc2oc(C(=O)Nc3nc4ccc(S(C)(=O)=O)cc4s3)c(C)c2c1,i,i,i,i,16µM,i
CN(C)c1ccc(C(I)C(I)c2ccnc3ccccc23)cc1 (stereo not given),nt,i,nt,nt,i,nt
c1ccc(-c2cc(CSc3nc4ccccc4[nH]3)on2)cc1,20µM,i,i,i,i,i
CCn1c2ccccc2c2cc(N)ccc21,i,i,i,i,?,i
O=C(O)c1ccc(N/N=C/c2ccc(C(F)(F)F)cc2)cc1,i,i,i,i,nt,i
COc1ccccc1CNC(=O)C1CCCN(S(=O)(=O)c2ccc3c(c2)oc(=O)n3C)C1 (stereo not given),i,nt,i,nt,i,i
Cn1nccc1-c1ccc(C(=O)NCc2ccc(Cl)cc2)c2occc12,22.4µM,i,i,nt,i,?
COCCCN=C1NN=C(c2cc(C)n(Cc3ccccc3Cl)c2C)CS1,i,i,i,i,i,?
C[n+]1c(/C=C/c2ccc(F)cc2)ccc2ccccc21,nt,i,nt,nt,i,nt
Cc1cccc(NC(=S)N2CCC(c3nc4ccccc4o3)CC2)c1,i[0.397 µM],i,16µM,i,nt,?
CCOc1ccc(CCNC(=O)Cn2c(-c3cccs3)cc3ccccc32)cc1,i,nt,i,nt,?,i
Cc1cccc(N2CCN(C(=O)C3CCN(C(=O)c4cc5sccc5n4C)CC3)CC2C)c1 (stereo not given),i,nt,?,nt,i,32µM
